LmPK inhibitor – LmPK (Leishmania mexicana) enzyme inhibition. Potency, µM (series often up to 57.5 µM), for the others: at the top dose activity change, negative = inhibition, usual class: inhibitors. Q27686. purified LmPK, Kinase-Glo ATP luminescence, 1 h. AID 1721. hit rate 0.37% among 290,000; note: potency is the fitted concentration of half-maximal effect; % is set by controls: 0 for no effect and ±100 for the full control effect
Target sequence (Q27686 whole entry, looked up): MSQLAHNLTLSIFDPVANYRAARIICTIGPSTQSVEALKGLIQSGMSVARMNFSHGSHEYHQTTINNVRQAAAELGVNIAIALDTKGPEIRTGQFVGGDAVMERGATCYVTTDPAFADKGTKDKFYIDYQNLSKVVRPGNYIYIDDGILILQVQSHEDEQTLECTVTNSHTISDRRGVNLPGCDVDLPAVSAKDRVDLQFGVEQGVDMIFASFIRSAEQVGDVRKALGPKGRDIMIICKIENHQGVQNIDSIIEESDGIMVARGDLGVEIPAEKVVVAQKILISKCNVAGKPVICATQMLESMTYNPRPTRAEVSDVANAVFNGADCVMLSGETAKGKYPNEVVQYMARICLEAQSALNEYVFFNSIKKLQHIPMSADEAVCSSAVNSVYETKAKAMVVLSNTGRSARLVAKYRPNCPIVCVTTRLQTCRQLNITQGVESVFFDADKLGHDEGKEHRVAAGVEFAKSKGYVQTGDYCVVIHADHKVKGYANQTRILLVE
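Screened at intermediate enzyme activity to detect both inhibitors and activators: LmPK at 0.1 nM, with a 0.5 nM enzyme column as activation reference. PEP 0.5 mM, ADP 0.1 mM; ATP detected by luminescence after 1 h.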
NS1 function inh – inhibitors of influenza NS1 protein function; Potency, µM (highest dose often 46.1 µM), for the others: top-dose activity, positive = more growth; hit rate 0.4% among 270,000; calls by dose curve; note: potency is the fitted concentration of half-maximal effect; actives are rising curves; nearly all actives have a fitted effect of over 50% in size
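OD600 was taken as the measure of yeast growth restored by compound in an NS1-expressing S. cerevisiae strain. Cells had been washed out of glucose medium and diluted 1:100 into galactose -URA medium, pH 6.0.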
Shiga inhibitor – inhibitors of Shiga toxin in Vero cells. Vero cells, Shiga toxin protein synthesis inhibition reporter. inhibition, % at 38.7 µM. hit rate 9.2% among 290,000; in the data active = inhibition mostly above about 28%, no sharp cut-off; inactive = mostly below about 43%; note: 0% is about no effect
CHX counter – affects cycloheximide protein synthesis inhibition readout, counter-screen; max response, %; cell reporter, cycloheximide protein synthesis inhibition counterscreen; AID 2314; hit rate 12% among 300,000; in the data active = max response mostly above about 13%, no sharp cut-off; inactive = mostly below about 14%; note: read at 38.3 µM for the half of the compounds with a filed dose; 0% is about no effect
Giardia FBPA inh – inhibitors of Giardia lamblia fructose-1,6-bisphosphate aldolase | A8B2U2 | purified Giardia FBPA | Potency, µM (titrated, usually from 59.6 µM), for inactives: top-dose activity, negative = inhibition, actives largely listed as inhibitors | hit rate 0.71% among 290,000; note: potency is the fitted concentration of half-maximal effect; % is set by controls: 0 for no effect and ±100 for the full control effect; nearly all actives have a fitted effect of over 55% in size
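Giardia FBPA (40 nM reagent) was preincubated 10 min at RT with compound (up to 57.5 uM final), then substrate plus GAPDH/TPI/NAD/arsenate coupling system with diaphorase/resazurin was added; resorufin fluorescence (525/598 nm) was read after 20 min.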
* hit, by the source's call; ? = inconclusive; nt = no result shown; + = active, no number; [ ] = remark or other dose. Sampled rows, rich in hits. Any-hit rate of the full collection: about 14%. Unless noted, calls come from the whole dose curve; as a rule, active = well fitted curve in the direction sought with a large enough effect; inconclusive = small, poorly fitted or top-dose-only effect, or another doubt; inactive = no such curve, though single readings can be large; an effect the other way counts as inactive or inconclusive.

SMILES | LmPK inhibitor | NS1 function inh | Shiga inhibitor | CHX counter | Giardia FBPA inh
Cc1ccc2nc(SCC(=O)N3CCN(C(=O)c4ccco4)CC3)[nH]c2c1 | 5% | 0% | 12 | 10 | 2%
Nc1c(-c2ccc3c(c2)OCCO3)oc2ccccc2c1=O | 2% | 6% | 70* | 33* | -1%
O=C1C(Cl)=C(NCCN2CCCCC2)C(=O)c2ccccc21 | -7% | nt | 49* | 54* | ?
O=C(c1ccc2nc(N3CCOCC3)sc2c1)N1CCN(C(=O)c2ccco2)CC1 | 13% | -12% | -6 | -3 | -3%
CC(C)N1CCN(CCCc2ccccc2)CC1CCO (centres undefined) | -4% | 0% | -2 | 1 | 8%
O=c1[nH]c2ccccc2n1CCC1CCCCC1 | -2% | -156% | 23 | 47* | ?
CC(/C=N/NC(=O)c1ccc2nc(C)[nH]c2c1)=C\c1ccccc1 | -2% | -4% | 16 | 14 | -3%
CN(C)CCNC(=O)c1cc2c(s1)-c1ccccc1OC2 | 6% | 3% | 47* | 40* | -11%
N#CC(C#N)=Cc1ccc(N2CCOCC2)cc1 | 0% | -39% | -7 | -1 | -7%
CCCN1CCN(C(=O)c2ccc3nc(CC)c(CC)nc3c2)CC1 | 3% | 3% | -8 | -6 | 3%
COc1ccc(-c2csc(Nc3ccccn3)n2)cc1OC | 4% | -4% | 67* | 37* | -10%
CC(C)C(=O)Nc1cccc(NC(=S)NC(=O)c2ccc(Cl)cc2)c1 | 3% | 16% | 67* | 65* | -23%
Cc1nnc(OCc2nc3ccccc3n2C)c2ccccc12 | -9% | -3% | 68* | 33* | -1%
O=C1CCC(=O)N1OCCOc1ccc2c(c1)CCC2 | -1% | -1% | 47* | 24* | 0%
COc1ccc(C(=O)Nc2ccc(/C(C)=N/NC(=O)c3ccncc3)cc2)cc1 | -2% | -5% | 40 | 26* | nt
CN1C(=O)/C(=C/c2cc3c(cc2Br)OCO3)NC1=S | -1% | nt | -5 | -7 | -4%
Cc1ccc(SCC(=O)NCc2ccccc2C)cc1 | -3% | -16% | 14 | 16 | 4%
COc1ccc(-c2cc(C(=O)Nc3cc(Br)ccc3O)no2)cc1 | 4% | 4% | 41 | 23* | 15%
Oc1c(C=Nc2ccc(Cl)cn2)sc2ccccc12 | -5% | -31% | 14* | 29* | 5%
CCN(C(=O)CCS(=O)(=O)c1cc2c(cc1Cl)NC(=O)CO2)c1ccccc1 | -4% | 10% | -14 | -2 | -6%
Cc1ccc(S(=O)(=O)NN2C(=O)/C(=C/c3cccn3C)SC2=S)cc1 | 1% | -16% | -15 | -2 | -15%
O=C(NCc1ccc(Cl)cc1)c1cc(=O)[nH]c2ccccc12 | 3% | 6% | 11 | 3 | 0%
CC(C)c1nnc(NC(=O)c2cnccn2)s1 | -7% | -10% | 38* | 17* | 0%
COc1ccc(NC(=O)c2cc(-c3ccc(C)cc3)on2)cc1OC | -4% | -10% | -14 | 0 | 8%
Cc1ccc(NC(=O)c2cc(-c3cccs3)nc3ccccc23)nc1 | 2% | 5% | 4 | -1 | -19%
SMILES | LmPK inhibitor | NS1 function inh | Shiga inhibitor | CHX counter | Giardia FBPA inh
Clc1ccc(CSc2nc3ccncc3[nH]2)cc1 | ? | -76% | 51* | 51* | -17%
CC1CN(C/C(=N\O)C23CC4CC(CC(C4)C2)C3)CC(C)O1 (centres undefined) | 2% | -2% | 3 | -1 | 5%
CC(C)(C)OC(=O)N1CCC(CC2CC(c3ccc(Cl)cc3)=NO2)(C(=O)NCC2CCCCC2)CC1 (centres undefined) | 5% | 28% | 47* | 32* | 5%
O=C(O)Cc1ccc(NC(=O)c2cnccn2)cc1 | -10% | 3% | -22 | -1 | -4%
CNc1c(NS(=O)(=O)c2ccc3c(c2)CCCC3)c(=O)oc2ccccc12 | 3% | -9% | -17 | 5 | 7%
COc1cccc(C(=O)Nc2cccc(SC)c2)c1 | -30% | -78% | 63* | 19* | -14%
C[n+]1cccc2cccc([O-])c21 | -3% | 3% | -4 | 1 | 0.45µM*
Cc1nc(S/C(=C/c2ccc(-c3ccc(Cl)cc3)o2)C(=O)O)n[nH]1 | -4% | 7% | -13 | -1 | 10%
CCOCc1nnc(NC(=O)CSc2ccccc2)s1 | 0% | -5% | -10 | 2 | -13%
COCC(=O)N1CCC2(CCN(Cc3ccccc3OC)CC2)CC1 | nt | nt | nt | nt | 0%
Cn1ccc(NC(=O)CCl)n1 | 9% | nt | 23 | 29* | -6%
Cc1nc2ccc(C(=O)OCc3nnc(-c4ccc(Br)cc4)o3)cc2nc1C | -7% | -3% | -13 | -4 | nt
COc1ccc(/C=C/C(=O)CC(=O)/C=C/c2cccc(O)c2OC)cc1O | nt | nt | 22 | 13 | -19%
O=C(Nc1cccnc1)c1cc(-c2ccc(Br)cc2)on1 | -7% | -1% | 42* | 20* | 5%
CC(C)(C)OC(=O)N(c1cccc2cccnc12)S(=O)(=O)c1ccccc1Br | nt | nt | -9 | 9 | nt
CN1CCC[C@@H]1c1cccnc1.O=C(O)c1ccccc1O.O=C([OH2+])c1ccccc1O.O=C([OH2+])c1ccccc1O.[Mn] | nt | -3% | nt | nt | nt
COc1ccc(NC(=O)CCC(=O)N2CCOCC2)c([N+](=O)[O-])c1 | -8% | 4% | -18 | 8 | nt
Cc1csc(NC(=O)c2cnccn2)n1 | ? | 4% | 71 | 45* | 3%
Cc1cc(CNCc2cn(C)nc2-c2ccc(Oc3ccccc3)cc2)on1 | 1% | -6% | 12 | 17* | -1%
Cc1cc(Cl)ccc1OCCCC(=O)N1CCCc2ccccc21 | 2% | -4% | -6 | 6 | 0%
Cc1c(Cl)cccc1NC(=O)NCc1ccccn1 | 0% | -4% | 31 | 15* | 2%
CNC(=O)c1sc(-c2cccs2)nc1C | -21% | nt | 34 | 36* | -2%
COc1ccc(OC(=O)c2cnc3n(c2=O)CCS3)cc1 | -7% | -1% | 26 | 15* | 7%
COc1cccc(N2C(=O)NC(=O)/C(=C/c3ccc4c(c3)Cc3ccccc3-4)C2=O)c1 | 3% | nt | 40 | 19* | -9%
CN(c1ccc(C(=O)NCc2ccncc2)cc1)S(=O)(=O)c1ccc(Cl)cc1 | 1% | 0% | -9 | -1 | 1%
COc1ccc(N2Nc3n[nH]c(N)c3N2)cc1 | -2% | 12% | 58* | 43* | 16%
O=C(NCCc1ccccc1)c1nc(-c2cccs2)no1 | 0% | -51% | 90* | 45* | -6%
CNC(=O)c1ccc(OCc2ccccc2)c(OC)c1 | 2% | -5% | 19 | 20* | 3%
CCc1c(C)nc2c(-c3ccccc3OC)c(C)[nH]n2c1=O | -4% | 24% | -12 | -1 | ?
COc1ccccc1C(=O)Nc1nc2ccccc2[nH]1 | 11µM* | -44% | -28 | -11 | -9%
